# Source: PubChem
# USP17 block = blocks human USP17 ubiquitin-rhodamine cleavage | A8MUK1 | purified USP17, Ub-rhodamine cleavage fluorescence, 3 h | inhibition, % at 50 µM | 47,000 tested, 6.5% active | AID 1645855
# USP28 inh = human USP28 deubiquitinase inhibition; Q96RU2; purified USP28, Ub-rhodamine cleavage fluorescence, 30 min; inhibition, % at 25 µM; 47,000 tested, 3% active; AID 1645857
# Target sequence (Q96RU2 whole entry, looked up): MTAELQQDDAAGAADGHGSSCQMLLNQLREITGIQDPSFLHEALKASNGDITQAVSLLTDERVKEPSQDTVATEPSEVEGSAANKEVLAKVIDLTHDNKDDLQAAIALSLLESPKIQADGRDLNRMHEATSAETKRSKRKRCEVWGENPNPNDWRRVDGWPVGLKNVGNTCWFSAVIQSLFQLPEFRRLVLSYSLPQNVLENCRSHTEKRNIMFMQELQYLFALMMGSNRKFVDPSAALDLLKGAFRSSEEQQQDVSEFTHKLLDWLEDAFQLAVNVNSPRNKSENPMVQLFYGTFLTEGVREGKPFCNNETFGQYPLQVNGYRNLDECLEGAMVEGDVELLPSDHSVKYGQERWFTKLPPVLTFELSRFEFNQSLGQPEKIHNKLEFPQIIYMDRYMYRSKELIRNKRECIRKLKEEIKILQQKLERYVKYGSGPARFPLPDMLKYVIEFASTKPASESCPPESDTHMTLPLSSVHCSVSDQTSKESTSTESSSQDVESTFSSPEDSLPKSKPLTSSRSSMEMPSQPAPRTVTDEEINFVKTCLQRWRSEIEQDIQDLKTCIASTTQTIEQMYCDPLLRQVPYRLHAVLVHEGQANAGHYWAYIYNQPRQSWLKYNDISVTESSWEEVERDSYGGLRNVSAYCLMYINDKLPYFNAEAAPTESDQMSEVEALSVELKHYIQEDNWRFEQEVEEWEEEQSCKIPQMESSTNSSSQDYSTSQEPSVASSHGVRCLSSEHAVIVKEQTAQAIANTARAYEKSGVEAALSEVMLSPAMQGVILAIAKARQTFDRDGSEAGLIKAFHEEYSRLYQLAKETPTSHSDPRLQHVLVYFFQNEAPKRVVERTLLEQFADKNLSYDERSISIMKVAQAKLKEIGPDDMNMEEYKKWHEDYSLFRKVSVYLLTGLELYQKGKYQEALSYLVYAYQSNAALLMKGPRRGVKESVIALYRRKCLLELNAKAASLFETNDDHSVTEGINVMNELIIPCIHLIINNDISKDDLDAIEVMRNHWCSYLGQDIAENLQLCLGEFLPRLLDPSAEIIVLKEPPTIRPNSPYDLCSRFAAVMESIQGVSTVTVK
# USP30 block = inhibitors of human USP30 deubiquitinase. 47,000 tested, 5.3% active. Q70CQ3. inhibition, % at 25 µM. purified USP30, Ub-rhodamine cleavage fluorescence
# * = called active by the depositor; i = inactive; . = no result shown. Rows were chosen to be rich in hits. Some 11% of all compounds tested hit in one or more screens of this group. Cut-off read from the data, not from the text of the source: active = inhibition above about 30%; inactive = the rest.
SMILES,USP17 block,USP28 inh,USP30 block
O=c1[nH]c(=O)n(Cc2ccccc2)c2c1CN(Cc1ccccc1)CN2,15,13,-8
Cc1ccc(CNC(=O)CCCn2c(=O)c3sccc3n(CC(=O)Nc3cc(Cl)ccc3C)c2=O)cc1,74*,55*,21
COc1ccccc1CNC(=O)CCC(=O)Nc1ccc2nc(N3CCC(C)CC3)cc(C)c2c1,32*,5,-12
COc1ccc(S(=O)(=O)Nc2ccc(Nc3cc(N(C)C)nc(C)n3)cc2)cc1OC,-29,-9,-20
Cc1cccc2cc3c(nc12)N(S(=O)(=O)c1ccc(F)cc1)CC3,3,2,-4
CC(O)CCc1ccc(C(=O)O)nc1 (configuration not stated),-26,2,17
COc1ccc(S(=O)(=O)c2c(C(=O)N3CCC(C)CC3)cnc3ccc(F)cc23)cc1,19,11,20
CCOC(=O)c1cc2c(CSc3ccccc3)nn(C)c2s1,28,34*,36*
O=C(CCc1ccc(S(=O)(=O)N2CCOCC2)cc1)Nc1ccc2c(c1)OCCO2,-7,61*,4
Cc1nc2ccccn2c(=O)c1NC(=O)c1ccccc1F,-22,2,7
O=C(c1cc([N+](=O)[O-])nn1Cc1ccccc1)N1CCc2ccccc21,-12,-3,10
CCS(=O)(=O)Nc1ccc2c(c1)CCCN2C(=O)c1cccs1,-7,0,3
CN(C(=O)CN1CN(c2cccc(F)c2)c2ncccc2S1(=O)=O)c1ccccc1,2,2,2
COc1ccc(C(=O)N(Cc2ccc(C)cc2)Cc2ccco2)cc1,33*,30,34*
COc1ccc(CNC(=O)c2cc3ccccc3cc2OC)cc1OC,-10,-9,-12
COc1ccccc1Nc1ncc2c(n1)CC(C)CC2=O (configuration not stated),17,18,23
CCOc1cc2c(cc1OCC)C(c1c(OC)ccc3ccccc13)NCC2 (configuration not stated),0,8,38*
COc1cc(C(C)=O)ccc1Oc1nc(CN2CCOCC2)nc2scc(-c3ccccc3)c12,-1,-5,-21
Fc1ccccc1N1CCN(c2ncc3c(n2)CCN(Cc2ccccn2)C3)CC1,51*,6,17
c1cnc(N2CCCC(c3nc(N4CCOCC4)ncc3-c3cccnc3)C2)nc1 (configuration not stated),-1,0,-18
Cc1c(NC(=O)C2CC(=O)N(Cc3ccccc3)C2)cccc1-n1cnnn1 (configuration not stated),2,4,1
COc1ccc(CN(Cc2nc3ccccc3c(=O)[nH]2)C(=O)c2ccc(Cl)cc2)cc1,-4,4,0
O=c1c(NCc2ccccc2)nccn1-c1ccc2c(c1)OCCO2,-7,10,0
O=C(Cc1csc2nc(-c3ccccc3)cn12)Nc1ccc(F)cc1,-11,-23,-45
O=C1OC2C(O)COC2(O)C1(O)Cc1c[nH]c2ccccc12 (configuration not stated),-3,-3,-7
SMILES,USP17 block,USP28 inh,USP30 block
Cc1ccccc1S(=O)(=O)N1CCC2(C1)Nc1cccnc1NC2=NCc1ccccc1 (configuration not stated),-69,-196,i
COc1cnc(CSc2ncccn2)cc1OCC(=O)Nc1ccc(C)cc1C,8,-13,9
COc1ccc(S(=O)(=O)NCCc2nnc3ccc(SCC(=O)NCc4ccccc4)nn23)cc1,0,0,5
CC(=O)C1=C(C)Oc2ncnc(N)c2C1c1ccco1 (configuration not stated),4,12,19
COc1ccc(CN2CCC([C@@H]3C[C@H](C(F)(F)F)n4ncnc4N3)CC2)cc1OC,1,3,10
O=C1CCCC2=C1C(c1ccc(Cl)cc1)n1c(nc3ccccc31)N2 (configuration not stated),21,18,37*
CC(=O)Nc1cccc(C(=O)N(Cc2ccco2)C2(C(=O)Nc3c(C)cccc3C)CCCCC2)c1,-7,-4,-7
c1ccc2c(c1)N=C(c1ccc3c(c1)OCO3)CCN2,41*,13,-60
CCOC(=O)c1cc2c(ccn2-c2ccc(F)cc2)n1CC(=O)Nc1ccc2c(c1)OCCO2,16,14,30
COC(=S)NC(=O)/C=C/c1ccccc1,22,17,32*
CC1=CC[C@]2(C)C[C@@H](O)[C@](O)(C(C)C)C2CC1 (some centres not stated),1,1,32*
Cc1sc(NC(=O)c2ccc3ccccc3n2)nc1-c1ccc(F)cc1,35*,-36,-157
O=C(Nc1cccc(-c2noc(C3CC3)n2)c1)c1ccc2c(c1)OCO2,11,11,24
Cc1cc(C(=O)N2CCc3nc(NC(=O)NC4CCCC4)sc3C2)no1,0,-10,-67
Cc1ccccc1N1CC(c2nnc(NC(=O)Cc3c(F)cccc3Cl)s2)CC1=O (configuration not stated),.,-4,0
COCCN(C(=O)C1CC1)c1nc(-c2ccccc2)cs1,11,18,20
O=C(Cn1c(N2CCC(Cc3ccccc3)CC2)nc2ccccc21)c1ccccc1,20,9,42*
O=c1[nH]c(C2CCN(S(=O)(=O)c3ccc(S(=O)(=O)NC4CCCC4)cc3)CC2)nc2c1nnn2Cc1cccc(Cl)c1,23,38*,59*
Cc1cccc(NC(=O)CSc2ncnc3c2sc2nc(CC(C)C)c4c(c23)CCC4)c1,74*,9,34*
CN(c1ccc(C(=O)Nc2ccc(S(=O)(=O)Nc3ccccc3)cc2)cc1)S(C)(=O)=O,13,9,18
COc1ccc(CCNC(=O)[C@@H](NC(=O)N2CCn3c2nc2ccccc23)C(C)C)cc1OC,-7,1,0
C/C1=C/CC(O)/C=C/C(C)C(O)C(C)/C=C(\C)C(=O)c2c(O)c(C)cc3c2C(=O)C(Cl)=C(NC(=O)\C=C/C=C/C=C\C(C)C(O)CC1=O)C3=O (configuration not stated),74*,0,-98
COC(=O)c1oc2c(c1C)C(=O)CC(c1ccc(C(C)C)cc1)C2 (configuration not stated),14,7,16
COc1cccc(CN(C)C(=O)CC(c2ccccc2)c2ccccc2)c1,.,25,41*
O=C(Nc1cccc(S(=O)(=O)NC2=NCCC2)c1)c1cc(-c2ccccc2)nc2ccccc12,-5,-8,-17
SMILES,USP17 block,USP28 inh,USP30 block
CCc1nc(-c2ccc(C(=O)Nc3cccnc3)cc2)no1,-4,49*,-7
O=C(Nc1ccc(Cl)cc1F)c1cc(-c2cccnc2)n[nH]1,28,12,41*
Cc1cccc(C)c1OCCOCC(O)CN1CCN(c2ccccn2)CC1 (configuration not stated),12,7,13
COc1cccc(CNC(=O)c2nc3c(o2)CN(CC2CC2)C3)c1,-9,-13,-38
CC(NC(=O)COc1ccccc1)c1nc(-c2ccc(Cl)cc2)no1 (configuration not stated),13,6,2
Cc1nc(CO[C@H]2CN(Cc3cnn(C)c3)[C@@H]3CCCO[C@H]23)cs1,-11,-8,0
Cc1sc(NC(=O)CNc2ccccc2)nc1-c1ccc2c(c1)CCN2C(=O)C(C)C,51*,5,-13
COc1cccc(NS(=O)(=O)c2cnc(N)nc2)c1,-34,.,.
